# Test results taken from PubChem BioAssay (Tox21).
# Values without a mark were called inactive. A call without a number means that no potency is given here. Calls of active or inactive are those of the source. Calls follow the shape of the dose curve; as a rule, active = well fitted activation curve with a large enough effect in the repeat runs; inconclusive = weak or mixed curves; inactive = flat fitted curve, though single readings scatter.
# Target: KiSS-1 receptor (Homo sapiens) (UniProt Q969F8)
# Assay: Human kisspeptin (KISS1R) small molecule agonists, calcium flux assay in KISS1R-HEK293 cells (AID 1920064)
# Details: KISS1R-HEK293, calcium flux fluorescence, agonist; series mostly up to 76.8 µM
# From the text: National Center for Advancing Translational Sciences [NCATS]
# Division of Preclinical Innovation [DPI]
# U.S. Environmental Protection Agency [EPA]
# National Institutes of Environmental Health Sciences [NIEHS]
# National Toxicology Program [NTP]
# U.S. Food and Drug Administration [FDA]
# Kisspeptin and its receptor KISS1R play key roles in mammalian reproduction due to their involvement in the onset of puberty and control of the hypothalamic-pituitary-gonadal axis such as regulates GnRH release from the hypothalamus. The kisspeptin/KISS1R system also plays a direct role in peripheral organs (including the ovary, testis, uterus, and placenta) and is implicated in reproductive diseases such as miscarriage and polycystic ovary syndrome (PCOS). Abnormal KISS1R activity is associated with abnormal puberty, infertility, endometriosis, and hormone-dependent tumors. The KISS1 receptor (KISS1R, also called GPR54), a G-protein-coupled receptor (GPCR), acts (through phospholipase C) to increase intracellular inositol trisphosphate and then release intracellular calcium stores. Cell-based KISS1R-HEK293 assay is using HEK293 cells that have been genetically engineered to express the human KISS1R, which activity can be measured by calcium signaling. A compound/drug can activate (agonist) KISS1R that can be monitored by levels of intracellular calcium.
# KISS1R-HEK293 cells developed by Codex Corp contain human KISS1R gene, which was stably integrated into HEK 293 cells. The compound activation can be detected by fluorescence intensity via calcium flux assay. This cell line has been used to screen the Tox21 10K compound library to identify agonists of KISS1R.
# KISS1R-Hek293 cells were dispensed at 1500 cells/4uL/well in 1536-well black wall/clear bottom plates using a multidrop dispenser. After the assay plates were incubated at a 37 C/5% CO2 incubator for 18 hours, 4 microL of Calcium Dye Solution was added to each well. The plates were incubated at 37 C for 1 hour. And then 23 nL of compounds dissolved in DMSO, positive controls, or DMSO only was transferred to the assay plate by a pin tool station. The fluorescence intensity in the plates was measured using FDSS 7000EX kinetic plate reader with a filter set of Ex/Em=480/540 for 3 min at 1 sec intervals. Each test compound was measured at 15 concentrations and in triplicates.
# Chain of KiSS-1 receptor (Homo sapiens) (Q969F8 whole entry, looked up): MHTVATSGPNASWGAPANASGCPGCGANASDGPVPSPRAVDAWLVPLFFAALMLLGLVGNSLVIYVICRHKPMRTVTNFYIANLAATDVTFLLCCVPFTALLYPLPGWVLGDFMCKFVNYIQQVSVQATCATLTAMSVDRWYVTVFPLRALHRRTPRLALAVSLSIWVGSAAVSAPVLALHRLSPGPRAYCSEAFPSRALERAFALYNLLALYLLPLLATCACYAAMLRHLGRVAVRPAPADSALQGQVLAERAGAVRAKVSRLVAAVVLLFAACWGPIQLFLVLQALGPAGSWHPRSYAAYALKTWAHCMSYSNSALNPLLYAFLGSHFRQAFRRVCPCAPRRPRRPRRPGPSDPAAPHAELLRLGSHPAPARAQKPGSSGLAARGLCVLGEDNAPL
SMILES,Potency,activation
CCN(Cc1cccc(S(=O)(=O)O)c1)c1ccc(C(=C2C=CC(=[N+](CC)Cc3cccc(S(=O)(=O)O)c3)C=C2)c2ccc(O)cc2S(=O)(=O)[O-])cc1,inactive,
Fc1ccc(C(c2ccc(F)cc2)N2CCN(C/C=C/c3ccccc3)CC2)cc1,inactive,
CCOC(=O)/C=C(C)/C=C/C=C(C)/C=C/c1c(C)cc(OC)c(C)c1C,inactive,
COC(OC)(C(=O)c1ccccc1)c1ccccc1,inactive,
Nc1ccc(F)cc1F,inactive,
CCn1c(=O)c2c(nc(/C=C/c3ccc(OC)c(OC)c3)n2C)n(CC)c1=O,inactive,
C=C(C)C(=O)OCCO,inactive,
c1cc2ccc3ccc4ccc5cccc6c(c1)c2c3c4c56,,0.0535% [at 2.72 µM]
C1CN(SSN2CCOCC2)CCO1,inactive,
CCC(C)[O-].CCC(C)[O-].CCOC(=O)/C=C(/C)[O-].[Al+3],inactive,
CCCCN(CCCC)CCC(O)c1cc2c(Cl)cc(Cl)cc2c2cc(C(F)(F)F)ccc12 (stereo not given),inactive,
N[C@@H](Cc1ccc(O)cc1)C(=O)O,,0.301% [at 6.97 µM]
CC1=NN(c2cccc(S(=O)(=O)O)c2)C(=O)C1,inactive,
CC(CO)(CO)[N+](=O)[O-],inactive,
CCN(Cc1cccc(S(=O)(=O)O)c1)c1ccc(C(=C2C=CC(=[N+](CC)Cc3cccc(S(=O)(=O)O)c3)C=C2)c2ccccc2S(=O)(=O)[O-])cc1,inactive,
O=C(N[C@@H](c1ccccc1)[C@@H]1CCCCN1)c1cccc(C(F)(F)F)c1Cl,inactive,
CCCCCCCCCCCCCCCCCCNC(=O)OC1CCN(C(=O)OC[C@H](COC(=O)N(Cc2cccc[n+]2CC)C(=O)c2ccccc2OC)OC)CC1,inactive,
O=C(c1ccc(F)cc1)C1CCN(CCn2c(=S)[nH]c3ccccc3c2=O)CC1,inactive,
CC1(COc2ccc(CC3SC(=O)NC3=O)cc2)CCCCC1 (stereo not given),inactive,
OCc1cc(C(O)CNCCCCCCOCCCCc2ccccc2)ccc1O (stereo not given),inactive,

SMILES,Potency,activation
C[C@@H](O[C@H]1OCCN(Cc2n[nH]c(=O)[nH]2)[C@H]1c1ccc(F)cc1)c1cc(C(F)(F)F)cc(C(F)(F)F)c1,inactive,
NC(=O)Cn1c(=O)cc(CCN2CCN(c3nccc4sccc34)CC2)c2ccc(F)cc21,inactive,
CCCC/C=C/CCCCO,inactive,
CC/C=C\CCCCCCCCCCOC(C)=O,inactive,
c1ccc(C(O[C@@H]2CCCN(CCc3ccc4c(c3)OCO4)C2)c2ccccc2)cc1,inactive,
CCCCCCCC/C=C\CCCCCCCC(=O)N(C)CC(=O)O,inactive,
N/C(=N\N=C\c1ccc(Cl)cc1)N/N=C/c1ccc(Cl)cc1,inactive,
C/C=C/C=C/C=O,inactive,
CCCCCC/C=C\CCCCCCCC(=O)O,inactive,
C[C@@H]1CN(c2c(F)c(F)c3c(=O)c(C(=O)O)cn(C4CC4)c3c2F)C[C@H](C)N1,,-0.0587% [at 15.8 µM]
Nc1ccn([C@@H]2O[C@H](CO)[C@@H](O)C2O)c(=O)n1 (stereo not given in full),inactive,
CC(C)c1c(C(=O)Nc2ccccc2)c(-c2ccccc2)c(-c2ccc(F)cc2)n1CC[C@@H](O)C[C@@H](O)CC(=O)O,inactive,
Cc1cccc(N(C)C(=S)Oc2ccc3c(c2)C2CCC3C2)c1 (stereo not given),inactive,
COC(=O)c1ccc(C(=O)O)cc1,inactive,
CCOCC(C)O (stereo not given),inactive,
Cn1c(=O)c2c(ncn2CC2OCCO2)n(C)c1=O,inactive,
Nc1ccc(N=Nc2ccc(N)cc2)cc1,inactive,
Cc1cc2c(C(C)C)c(O)c(O)c(C=O)c2c(O)c1-c1c(C)cc2c(C(C)C)c(O)c(O)c(C=O)c2c1O,inactive,
CCCCCCCOC(=O)CCC,inactive,
CCOCN(C(=O)CS(=O)(=O)O)c1c(C)cccc1CC,inactive,
